# Data from PubChem BioAssay.
# Inconclusive results are not listed. The source made the active and inactive calls.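 The calls were made as follows, unless noted: active = binding below the plate cutoff, the plate median minus 3 SD, with a reading above zero; inconclusive = below the plate cutoff but reading exactly zero; inactive = the rest.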
# Key:
# [1] = yeast TOR pathway RPL19A-GFP modulators, primary screen, cell-based, S. cerevisiae, multiplex flow cytometry (AID 1862; in the data active = percent of DMSO control GFP below about 86%;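 also: lower values mimic rapamycin by blocking the RPL19A rise seen in DMSO cells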); details: S. cerevisiae RPL19A-GFP strain, flow cytometry fluorescence, 3 h; at 10 µM; stronger effect = lower value
# [2] = modulators of MEP2-GFP levels in yeast, primary screen, S. cerevisiae, multiplex flow cytometry (AID 1867;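 active = GFP response, as percent of the DMSO control, above the screen-wide mean plus 3 SD, about 139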;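 also: median GFP channel fluorescence of barcode-gated MEP2-GFP cells measured by flow cytometry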); details: S. cerevisiae MEP2-GFP strain, 3 h, at 10 µM, stronger effect = higher value, 100% means same as DMSO wells
# [3] = modulators of CIT2-GFP expression in yeast, primary screen, S. cerevisiae, GFP fusion, multiplex flow cytometry (AID 1870;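 active = percent response above a set limit, the screen-wide mean plus 3 SD, cut at about 130% in these data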;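 also: barcoded CIT2-GFP strain pooled with four other GFP strains with rapamycin as positive control; median GFP fluorescence per well over plate mean of DMSO wells so 100% = DMSO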); details: 3 h, at 10 µM, stronger effect = higher value
# [4] = modulators of LAP4-GFP expression in yeast, primary screen, S. cerevisiae, multiplex flow cytometry (AID 1873;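 active = GFP signal, as percent of the solvent control, above the screen mean plus 3 SD, about 149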); details: 3 h, at 10 µM, stronger effect = higher value
# [5] = modulators of AGP1-GFP expression in yeast TOR pathway, primary screen, cell-based, multiplex flow cytometry, S. cerevisiae (AID 1887;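 active = GFP signal above the screen-wide mean plus 3 SD, that is over about 124.5% of the solvent control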;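 also: AGP1-GFP fusion strain of S. cerevisiae within a five-strain barcoded multiplex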); details: 3 h, at 10 µM, stronger effect = higher value
# [6] = inhibitors of CD8+ T cell-vesicle binding, pilot screen, LFA-1/ICAM-1 modulator project, MLPCN validation set, flow cytometry (AID 2523;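 active = response below a set limit, under 55% cells CD8-positive and vesicle-bound, and CD8 cells' 90th-percentile brightness under 279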;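 as to vesicle binding response: mean PE anti-B7-1 fluorescence of CD8+ cells relative to row control; 100% = QL9-loaded vesicles with DMSO vehicle in the same plate row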); details: 2C mouse CD8+ T cells, at 7 µM, stronger effect = lower value; double positive events: measured here: CD8+/vesicle+ event percentage
# [7] = target: Integrin beta-1 (Homo sapiens) + Integrin alpha-4 (Homo sapiens) (UniProt P13612+P05556); assay: inhibition of HUTS-21 binding to VLA-4, pilot screen, VLA-4 allosteric modulator project, U937 cells, HUTS-21 mAb, flow cytometry, validation set (AID 2674;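 active = inhibition above 50%, about 3 SD of the validation set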;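 also: antibody binding induced by the VLA-4 ligand LDV present at three times its Kd; 0% = LDV ligand with antibody and no compound and 100% = antibody without LDV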); details: HUTS-21 LIBS mAb binding, at 6.7 µM, stronger effect = higher value, binding induced by LDV ligand
# [8] = superoxide lowering in aged yeast cells, pilot screen, validation compound set (AID 2706;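 active = superoxide response below 65% of plate, a cut near 3 SD across the whole screen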;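 also: yeast exposed to compound for one week at 30 degrees C before staining; 100% = mean of all compound wells on the same plate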); details: S. cerevisiae aging, superoxide DHE fluorescence; at 10 µM; stronger effect = lower value
# [9] = target: Beta-adrenergic receptor kinase 1 (Homo sapiens) (UniProt P25098); assay: GRK2 binders displacing RNA aptamer, biochemical, validation, human GRK2, bead flow cytometry (AID 488806;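 active = aptamer binding inhibition above 30%, about 3 SD of noise from non-fluorescent compounds; inactive = inhibition at or below 30%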); details: bead-bound GRK2, FAM-aptamer displacement, at 10 µM, stronger effect = higher value
# [10] = target: Beta-2 adrenergic receptor (Homo sapiens) (UniProt P07550); assay: beta2AR agonists driving receptor internalization, pilot screen, cell-based, FAP fluorogen, flow cytometry, validation set (AID 504459;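 active = percent response above 42, roughly 3 SD of non-fluorescent test compounds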;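 also: agonist-driven loss of surface beta2AR via internalization measured by FAP dye flow cytometry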); details: Am2.2-beta2AR cells, FAP surface receptor flow cytometry; at 10 µM; stronger effect = higher value
# [11] = target: AP-2 complex subunit beta (Homo sapiens) (UniProt P63010); assay: inhibitors of arrestin peptide binding to AP2, pilot screen, biochemical, validation set, GST-AP2 beads, flow cytometry (AID 504541;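 active = inhibition above 54%, about 3 SD of non-fluorescent compounds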;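 also: AP2 carries R879A mutation and is captured from E. coli lysate; bead-bound FITC arrestin peptide fluorescence measuring arrestin peptide binding to AP2; 0% = DMSO wells and 100% = excess unlabeled arrestin peptide control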); details: FITC arrestin peptide, at 10 µM, stronger effect = higher value, AP2 beta2 appendage fragment, R879A mutant
# [12] = yeast V-ATPase proton transport modulators, S. cerevisiae, pHLuorin, HTS validation (AID 504600; in the data active = response above about 15%;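 also: plate controls were DMSO for no effect and reference compound for full effect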); details: S. cerevisiae pHLuorin cytosolic pH, at 10 µM, stronger effect = higher value
# [13] = system: anti-desmoglein-3 scFv antibody binding to human DSG3; assay: inhibitors of anti-DSG3 scFv binding to DSG3, pilot screen, biochemical, validation compound set, bead-based, flow cytometry (AID 588368); details: Protein G beads, DSG3-Fc, scFv-GFP binding, at 10 µM, stronger effect = lower value;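 also: signal is the median channel fluorescence of bead-bound GFP antibody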
# [14] = inhibitors of fungal efflux pumps CDR1, CDR2, MDR1, pilot screen, validation compound set, multiplex, phenotypic (AID 588506;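 active = efflux inhibition above 0.42, the validation set average plus 4 SD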;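 also: Nile Red retained in cells so higher fluorescence means more efflux inhibition; 0 = negative control wells and 1 = enniatin B 25 µM full block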); details: S. cerevisiae pump-expressing triplex, Nile Red efflux flow cytometry; at 10 µM; stronger effect = higher value; the pumps come from Candida albicans
# [15] = target: ATP-binding cassette sub-family B member 6 (Homo sapiens) (UniProt Q9NP58); assay: ABCB6 transporter inhibitors, pilot screen, K562-ABCB6 cells, flow cytometry, validation set (AID 588550;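 active = inhibition above the screen-wide mean plus 3 SD, about 51%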;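 also: 0% = DMSO wells and 100% = benzethonium chloride 70 µM positive control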); details: K562-ABCB6 porphyrin accumulation, 1 h, at 10 µM, stronger effect = higher value
# [16] = promoters of myeloid differentiation in arrested cells, primary screen, cell-based, GFP/MAC1 double positive, flow cytometry, validation set (AID 588685;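 active = differentiation response of at least 50%, scaled between solvent and reference control, from cells with both markers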;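 also: compound exposure lasts four days before antibody staining and flow analysis; 0% = DMSO wells and 100% = 5 µM fulvestrant positive control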); details: ER-HoxA9 marrow cells, stronger effect = higher value, normalized: vehicle 0, fulvestrant 100
# Sequence of Beta-adrenergic receptor kinase 1 (Homo sapiens) (P25098 whole entry, looked up): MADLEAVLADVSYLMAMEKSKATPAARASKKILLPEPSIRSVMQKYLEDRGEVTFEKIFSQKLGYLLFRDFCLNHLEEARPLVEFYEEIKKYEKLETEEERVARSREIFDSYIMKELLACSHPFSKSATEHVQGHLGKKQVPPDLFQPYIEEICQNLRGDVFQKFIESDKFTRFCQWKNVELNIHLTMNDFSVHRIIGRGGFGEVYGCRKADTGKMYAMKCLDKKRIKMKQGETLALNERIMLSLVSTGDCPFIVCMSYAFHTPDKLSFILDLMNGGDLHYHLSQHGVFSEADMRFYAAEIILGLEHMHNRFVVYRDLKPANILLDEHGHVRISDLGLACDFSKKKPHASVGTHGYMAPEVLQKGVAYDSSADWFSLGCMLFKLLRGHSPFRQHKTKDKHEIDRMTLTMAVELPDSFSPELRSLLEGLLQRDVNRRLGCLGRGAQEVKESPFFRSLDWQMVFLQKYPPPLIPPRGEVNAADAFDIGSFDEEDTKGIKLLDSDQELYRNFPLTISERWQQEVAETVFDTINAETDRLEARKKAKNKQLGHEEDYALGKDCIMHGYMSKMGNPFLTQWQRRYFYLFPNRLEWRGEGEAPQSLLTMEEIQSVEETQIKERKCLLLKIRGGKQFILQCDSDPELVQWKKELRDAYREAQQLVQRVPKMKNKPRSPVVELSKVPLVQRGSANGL
# Sequence of Beta-2 adrenergic receptor (Homo sapiens) (P07550 whole entry, looked up): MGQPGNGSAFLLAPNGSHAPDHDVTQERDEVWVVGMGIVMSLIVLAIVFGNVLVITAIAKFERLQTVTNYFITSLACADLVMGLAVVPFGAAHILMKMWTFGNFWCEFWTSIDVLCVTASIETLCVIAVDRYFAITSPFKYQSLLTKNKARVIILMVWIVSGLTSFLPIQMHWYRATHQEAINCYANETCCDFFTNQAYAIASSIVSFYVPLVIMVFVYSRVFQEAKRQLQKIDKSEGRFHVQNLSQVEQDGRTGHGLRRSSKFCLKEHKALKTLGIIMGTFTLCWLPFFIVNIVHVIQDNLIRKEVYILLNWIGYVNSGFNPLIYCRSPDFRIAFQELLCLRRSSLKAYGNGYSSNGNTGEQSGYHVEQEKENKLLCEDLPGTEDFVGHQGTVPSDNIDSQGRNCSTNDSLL
# Sequence of AP-2 complex subunit beta (Homo sapiens) (P63010 whole entry, looked up, the tested form may be a part, one chain of several): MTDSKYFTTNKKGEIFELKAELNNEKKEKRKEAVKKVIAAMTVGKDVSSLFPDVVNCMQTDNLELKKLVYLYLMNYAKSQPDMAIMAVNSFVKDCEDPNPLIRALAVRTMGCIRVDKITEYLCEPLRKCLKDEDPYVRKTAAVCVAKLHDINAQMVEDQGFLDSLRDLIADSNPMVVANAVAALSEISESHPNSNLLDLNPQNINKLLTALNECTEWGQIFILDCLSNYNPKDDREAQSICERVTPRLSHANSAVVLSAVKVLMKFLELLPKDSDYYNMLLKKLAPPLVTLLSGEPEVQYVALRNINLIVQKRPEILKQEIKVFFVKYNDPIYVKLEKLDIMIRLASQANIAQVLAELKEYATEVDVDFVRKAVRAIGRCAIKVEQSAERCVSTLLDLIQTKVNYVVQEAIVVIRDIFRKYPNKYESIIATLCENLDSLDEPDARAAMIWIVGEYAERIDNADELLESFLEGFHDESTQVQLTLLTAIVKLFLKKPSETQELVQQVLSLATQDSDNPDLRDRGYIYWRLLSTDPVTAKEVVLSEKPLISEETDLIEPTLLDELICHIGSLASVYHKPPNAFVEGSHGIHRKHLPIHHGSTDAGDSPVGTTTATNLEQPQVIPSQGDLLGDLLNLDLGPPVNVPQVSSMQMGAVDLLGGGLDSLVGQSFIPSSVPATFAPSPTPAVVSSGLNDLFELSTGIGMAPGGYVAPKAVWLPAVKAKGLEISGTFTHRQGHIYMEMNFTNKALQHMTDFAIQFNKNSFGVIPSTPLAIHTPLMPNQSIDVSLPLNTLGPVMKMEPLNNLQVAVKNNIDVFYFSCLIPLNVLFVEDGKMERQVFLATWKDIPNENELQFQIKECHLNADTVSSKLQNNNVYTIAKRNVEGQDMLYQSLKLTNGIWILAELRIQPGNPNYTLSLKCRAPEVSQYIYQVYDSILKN
# Sequence of Integrin beta-1 (Homo sapiens) + Integrin alpha-4 (Homo sapiens) (P05556 whole entry, looked up): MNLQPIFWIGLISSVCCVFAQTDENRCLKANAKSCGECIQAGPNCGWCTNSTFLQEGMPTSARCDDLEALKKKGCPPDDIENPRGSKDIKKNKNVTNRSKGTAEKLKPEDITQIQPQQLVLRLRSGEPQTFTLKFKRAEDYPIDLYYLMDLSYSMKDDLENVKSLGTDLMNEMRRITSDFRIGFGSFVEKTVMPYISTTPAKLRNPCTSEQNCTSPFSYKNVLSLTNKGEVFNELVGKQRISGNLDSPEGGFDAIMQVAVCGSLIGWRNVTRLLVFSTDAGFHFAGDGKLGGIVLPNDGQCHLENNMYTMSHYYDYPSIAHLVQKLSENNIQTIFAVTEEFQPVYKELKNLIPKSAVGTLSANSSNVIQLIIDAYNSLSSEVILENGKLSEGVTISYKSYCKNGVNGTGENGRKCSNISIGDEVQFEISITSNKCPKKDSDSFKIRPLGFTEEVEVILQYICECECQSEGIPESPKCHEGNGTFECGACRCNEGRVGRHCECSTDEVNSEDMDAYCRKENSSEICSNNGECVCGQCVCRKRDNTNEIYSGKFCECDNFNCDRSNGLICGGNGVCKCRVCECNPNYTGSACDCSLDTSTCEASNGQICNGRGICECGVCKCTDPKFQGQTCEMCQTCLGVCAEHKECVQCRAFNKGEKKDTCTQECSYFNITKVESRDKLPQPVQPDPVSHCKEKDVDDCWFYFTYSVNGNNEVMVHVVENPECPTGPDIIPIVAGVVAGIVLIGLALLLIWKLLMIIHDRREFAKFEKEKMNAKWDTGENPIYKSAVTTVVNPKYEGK
# Sequence of Integrin beta-1 (Homo sapiens) + Integrin alpha-4 (Homo sapiens) (P13612 whole entry, looked up): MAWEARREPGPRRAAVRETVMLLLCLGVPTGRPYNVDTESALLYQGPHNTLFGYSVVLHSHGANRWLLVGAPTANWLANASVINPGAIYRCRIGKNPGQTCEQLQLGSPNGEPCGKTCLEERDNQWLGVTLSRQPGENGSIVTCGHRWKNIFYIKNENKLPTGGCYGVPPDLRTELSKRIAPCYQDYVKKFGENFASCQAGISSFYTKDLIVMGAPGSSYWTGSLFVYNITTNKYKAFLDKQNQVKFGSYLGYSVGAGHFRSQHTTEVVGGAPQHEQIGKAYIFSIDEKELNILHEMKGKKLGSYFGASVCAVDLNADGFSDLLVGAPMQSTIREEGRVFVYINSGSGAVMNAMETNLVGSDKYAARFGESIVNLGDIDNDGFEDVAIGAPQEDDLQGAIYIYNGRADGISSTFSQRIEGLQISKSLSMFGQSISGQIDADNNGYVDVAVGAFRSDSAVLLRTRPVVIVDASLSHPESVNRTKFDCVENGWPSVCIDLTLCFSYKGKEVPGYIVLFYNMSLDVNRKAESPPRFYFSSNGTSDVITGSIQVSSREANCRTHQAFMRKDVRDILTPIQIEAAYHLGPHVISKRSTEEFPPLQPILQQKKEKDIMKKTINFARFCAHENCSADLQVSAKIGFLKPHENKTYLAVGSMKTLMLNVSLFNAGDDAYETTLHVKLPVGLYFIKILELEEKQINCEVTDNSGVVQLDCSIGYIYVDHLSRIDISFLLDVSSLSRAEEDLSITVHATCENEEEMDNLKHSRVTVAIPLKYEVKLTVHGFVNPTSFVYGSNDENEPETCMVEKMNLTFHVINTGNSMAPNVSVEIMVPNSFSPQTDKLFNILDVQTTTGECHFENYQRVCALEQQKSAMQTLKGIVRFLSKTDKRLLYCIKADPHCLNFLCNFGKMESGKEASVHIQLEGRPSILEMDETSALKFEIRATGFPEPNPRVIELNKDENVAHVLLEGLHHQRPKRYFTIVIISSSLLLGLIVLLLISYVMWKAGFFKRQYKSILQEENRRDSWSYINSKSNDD
# Sequence of ATP-binding cassette sub-family B member 6 (Homo sapiens) (Q9NP58 whole entry, looked up): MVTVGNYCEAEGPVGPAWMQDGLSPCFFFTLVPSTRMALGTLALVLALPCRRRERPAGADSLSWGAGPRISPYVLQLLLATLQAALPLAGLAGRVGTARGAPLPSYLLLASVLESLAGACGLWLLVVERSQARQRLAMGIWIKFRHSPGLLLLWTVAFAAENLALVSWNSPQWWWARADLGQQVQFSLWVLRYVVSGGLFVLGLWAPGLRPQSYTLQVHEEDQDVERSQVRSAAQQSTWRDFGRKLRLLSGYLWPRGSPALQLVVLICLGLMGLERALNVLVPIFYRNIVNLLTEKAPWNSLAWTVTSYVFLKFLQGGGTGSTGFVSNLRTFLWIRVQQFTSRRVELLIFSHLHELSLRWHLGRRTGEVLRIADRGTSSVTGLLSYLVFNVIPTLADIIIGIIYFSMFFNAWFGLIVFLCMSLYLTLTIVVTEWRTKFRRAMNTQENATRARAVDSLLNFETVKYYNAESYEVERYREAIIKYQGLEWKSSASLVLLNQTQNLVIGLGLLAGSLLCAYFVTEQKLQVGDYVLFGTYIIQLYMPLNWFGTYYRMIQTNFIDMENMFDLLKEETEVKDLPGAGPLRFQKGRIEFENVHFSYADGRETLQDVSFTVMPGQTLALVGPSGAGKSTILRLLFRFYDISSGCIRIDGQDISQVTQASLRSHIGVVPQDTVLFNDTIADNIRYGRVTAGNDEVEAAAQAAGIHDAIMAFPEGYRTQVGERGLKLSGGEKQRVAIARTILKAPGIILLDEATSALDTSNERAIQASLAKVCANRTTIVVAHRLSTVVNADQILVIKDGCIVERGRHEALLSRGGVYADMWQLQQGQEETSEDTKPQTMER
SMILES,percent of DMSO control GFP [1],GFP response vs DMSO [2],percent response of DMSO control [3],GFP response vs DMSO [4],"GFP response, % of DMSO [5]",double positive events [6] [%],vesicle binding response [6],inhibition [7],superoxide response (% of plate) [8],aptamer binding inhibition [9],response [10],inhibition [11],response [12],binding (% of control) [13],efflux inhibition (fraction of control) [14],inhibition [15],differentiation response [16]
CCCCOc1ccc(C(=O)CCN2CCCCC2)cc1,109% (inactive),96.6% (inactive),97.6% (inactive),126% (inactive),78.8% (inactive),58.1,108% (inactive),-9.13% (inactive),83.9% (inactive),-1% (inactive),26.6% (inactive),-10.4% (inactive),7.43% (inactive),104% (inactive),0.11 (inactive),7% (inactive),4.2% (inactive)
Cn1cc(CN2CCC(C(=O)N3CCCCC3)CC2)c(-c2ccccc2F)n1,95.9% (inactive),137% (inactive),104% (inactive),85.8% (inactive),94.2% (inactive),63.2,131% (inactive),5.49% (inactive),92.8% (inactive),4% (inactive),-5.43% (inactive),0.65% (inactive),-1.21% (inactive),104% (inactive),-0.02 (inactive),16% (inactive),0% (inactive)
O=c1oc2c(CN3CCCCC3)c(O)ccc2c2c1CCCCC2,102% (inactive),102% (inactive),102% (inactive),107% (inactive),107% (inactive),59.1,136% (inactive),6.95% (inactive),102% (inactive),1% (inactive),-8.88% (inactive),-7.24% (inactive),3.83% (inactive),96.4% (inactive),-0.16 (inactive),4% (inactive),8.59% (inactive)
Cc1ccc(NC(=O)CSc2nc(O)c(Cc3ccccc3)c(=O)n2-c2ccccc2)cc1,103% (inactive),105% (inactive),94.2% (inactive),99.3% (inactive),102% (inactive),65,210% (inactive),-6.68% (inactive),95.4% (inactive),3% (inactive),3.5% (inactive),16.9% (inactive),-1.44% (inactive),97.7% (inactive),-0.17 (inactive),9% (inactive),1.22% (inactive)
COc1ccc2cc(C(=O)Nc3ccc(S(N)(=O)=O)cc3)sc(=O)c2c1OC,93.7% (inactive),110% (inactive),114% (inactive),79.8% (inactive),98.9% (inactive),57.9,258% (inactive),3.55% (inactive),101% (inactive),-4% (inactive),19.2% (inactive),-1.93% (inactive),0.97% (inactive),97.8% (inactive),0.19 (inactive),7% (inactive),-9.01% (inactive)
c1coc(-c2nnc3n2C2(CCCC2)Cc2ccccc2-3)c1,94.2% (inactive),114% (inactive),97.9% (inactive),82.5% (inactive),91.5% (inactive),73.1,279% (inactive),25.9% (inactive),91.6% (inactive),4% (inactive),-2% (inactive),-13.2% (inactive),0.46% (inactive),109% (inactive),-0.6 (inactive),14% (inactive),3.28% (inactive)
CC12CCC(C(=O)NCc3ccc4c(c3)OCO4)(CC1=O)C2(C)C (stereo unspecified),100% (inactive),98.6% (inactive),103% (inactive),102% (inactive),107% (inactive),60.9,252% (inactive),0.59% (inactive),113% (inactive),0% (inactive),-30.8% (inactive),4.11% (inactive),-1.56% (inactive),105% (inactive),0.08 (inactive),6% (inactive),-1.05% (inactive)
C[C@H](CCC(=O)O)[C@H]1CC[C@H]2[C@@H]3C(=O)C[C@@H]4CC(=O)CC[C@]4(C)[C@H]3CC(=O)[C@]12C,99.3% (inactive),105% (inactive),101% (inactive),120% (inactive),119% (inactive),57.7,220% (inactive),22.7% (inactive),95.4% (inactive),4% (inactive),-23.4% (inactive),10.1% (inactive),-2.4% (inactive),109% (inactive),-0.09 (inactive),0% (inactive),-11.9% (inactive)
OC12CCCCC1C(c1ccc3c(c1)OCO3)N(Cc1cccc(F)c1)CC2 (stereo unspecified),103% (inactive),90.9% (inactive),113% (inactive),94% (inactive),101% (inactive),61.7,234% (inactive),-5.64% (inactive),97.9% (inactive),3% (inactive),-6.32% (inactive),7.03% (inactive),-0.75% (inactive),104% (inactive),-0.01 (inactive),0% (inactive),-10.5% (inactive)
CC12CN3CC(C)(CN(C1)C3c1ccc(Cl)cc1Cl)C2=O (stereo unspecified),103% (inactive),98.3% (inactive),112% (inactive),94.7% (inactive),104% (inactive),67.5,387% (inactive),5.77% (inactive),98.9% (inactive),4% (inactive),-10.5% (inactive),-0.61% (inactive),-0.6% (inactive),95.1% (inactive),-0.01 (inactive),-3% (inactive),-8.55% (inactive)
CCNC(=O)C(Cc1ccccc1)NC(=O)OCc1ccccc1 (stereo unspecified),101% (inactive),103% (inactive),99.6% (inactive),117% (inactive),106% (inactive),62.5,367% (inactive),19.3% (inactive),112% (inactive),2% (inactive),-19.9% (inactive),1.34% (inactive),0.55% (inactive),108% (inactive),0 (inactive),6% (inactive),-12.9% (inactive)
COc1ccc2c(c1OC)C(C1c3c(cc4c(c3OC)OCO4)CCN1C)OC2=O (stereo unspecified),107% (inactive),93% (inactive),121% (inactive),88.7% (inactive),111% (inactive),60.6,54.2% (inactive),-23.3% (inactive),95.3% (inactive),1% (inactive),-7.53% (inactive),-1.99% (inactive),2.98% (inactive),98.9% (inactive),0.02 (inactive),6% (inactive),-2.69% (inactive)
C#C[C@]1(O)CC[C@H]2[C@@H]3CCc4cc(OC5CCCC5)ccc4[C@H]3CC[C@@]21C,101% (inactive),104% (inactive),88.6% (inactive),126% (inactive),113% (inactive),62.7,213% (inactive),14.2% (inactive),97.7% (inactive),-1% (inactive),-9.24% (inactive),-1.15% (inactive),6.88% (inactive),105% (inactive),0.38 (inactive),3% (inactive),0% (inactive)
COc1ccc2[nH]c(=O)c(CN(C(=O)c3ccco3)C(C)C)cc2c1,91.7% (inactive),148% (active),103% (inactive),83.6% (inactive),92.6% (inactive),72.1,221% (inactive),4.52% (inactive),108% (inactive),3% (inactive),-2.75% (inactive),-1.83% (inactive),-5.39% (inactive),101% (inactive),0.41 (inactive),9% (inactive),0% (inactive)
COc1ccc(O)c(C(=O)/C=C/c2cc3ccccc3o2)c1,95.9% (inactive),112% (inactive),96.7% (inactive),109% (inactive),95.2% (inactive),59.6,117% (inactive),-0.43% (inactive),106% (inactive),3% (inactive),23% (inactive),1.27% (inactive),0.06% (inactive),102% (inactive),-0.17 (inactive),1% (inactive),-2.4% (inactive)
CC(C)CN1CCN(Cc2ccc(C#CC(C)(C)O)cc2)CC1CCO (stereo unspecified),92% (inactive),132% (inactive),102% (inactive),78.7% (inactive),86.6% (inactive),67.3,215% (inactive),-8.09% (inactive),92.7% (inactive),0% (inactive),-11.4% (inactive),29.9% (inactive),-6.34% (inactive),98.3% (inactive),0.34 (inactive),9% (inactive),-2.46% (inactive)
CCOC(=O)C(=Cc1ccccc1OC)C(=O)OCC,95% (inactive),108% (inactive),91% (inactive),132% (inactive),92.9% (inactive),55.3,189% (inactive),-18.2% (inactive),102% (inactive),-2% (inactive),-11.8% (inactive),0.13% (inactive),0.91% (inactive),98.9% (inactive),-0.03 (inactive),4% (inactive),-12% (inactive)
CCc1cccc2c3c([nH]c12)C(CC)(CC(=O)O)OCC3 (stereo unspecified),103% (inactive),106% (inactive),100% (inactive),93.3% (inactive),100% (inactive),61.9,36.2% (inactive),-4.6% (inactive),107% (inactive),1% (inactive),-0.16% (inactive),-11.4% (inactive),1.09% (inactive),86.9% (inactive),-0.26 (inactive),-5% (inactive),3.18% (inactive)
